Test [1] deals with TRPC4 beta (transient receptor potential cation channel C4), mouse. Description: activators of mouse TRPC4 channel, confirmation, cell-based, Fluo4 calcium, HEK293 TRPC4beta/mu-opioid, duplicates, 10 µM (AID 2426;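 active = fluorescence ratio normalized to control raised more than 50% in primary screen plus both repeat runs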). The following applies: Fluo4 calcium fluorescence, at 10 µM; stronger effect = higher value.
Test [2] has as its system transient receptor potential cation channel C4 beta (TRPC4), mouse. Description: activators of mouse TRPC4 channel, confirmation, cell-based, second round, Fluo4, HEK293 TRPC4beta/mu-opioid, 1 µM (AID 2461;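 active = primary screen active and over 50% activation in each of two duplicate runs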). The conditions noted are these: Fluo4 calcium fluorescence, at 1 µM; stronger effect = higher value.
The test system of test [3] is TRPC4 (transient receptor potential cation channel C4 beta), mouse. Description: positive allosteric modulators of mouse TRPC4, confirmation, cell-based, second round, Fluo-4, HEK293 TRPC4beta/mu-opioid, 1 µM (AID 2554). The conditions noted are these: DAMGO EC20, Fluo-4 calcium flux, at 1 µM; stronger effect = higher value.
Test [4] relates to TRPC4 beta (transient receptor potential cation channel C4), mouse. Description: positive allosteric modulators of mouse TRPC4, confirmation, cell-based, Fluo-4, HEK293 TRPC4beta/mu-opioid (AID 2555;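 active = primary screen hit whose calcium fluorescence ratio, in both repeats, exceeds the weak agonist control mean by 3 SD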). The following applies: DAMGO EC20, Fluo-4 calcium flux, at 10 µM; stronger effect = higher value.
In test [5] the target is Short transient receptor potential channel 4 (Mus musculus) (UniProt Q9QUQ5). Description: inhibitors of mouse TRPC4 channel, confirmation, cell-based, Fluo4, HEK293 TRPC4beta/mu-opioid (AID 2636;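 active = calcium signal cut by more than 3 SD below the full-agonist control yet still positive, in both repeats and the earlier primary screen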). The following applies: DAMGO, Fluo4 calcium flux, at 10 µM; stronger effect = higher value.
Short transient receptor potential channel 4 (Mus musculus), sequence (Q9QUQ5 whole entry, looked up): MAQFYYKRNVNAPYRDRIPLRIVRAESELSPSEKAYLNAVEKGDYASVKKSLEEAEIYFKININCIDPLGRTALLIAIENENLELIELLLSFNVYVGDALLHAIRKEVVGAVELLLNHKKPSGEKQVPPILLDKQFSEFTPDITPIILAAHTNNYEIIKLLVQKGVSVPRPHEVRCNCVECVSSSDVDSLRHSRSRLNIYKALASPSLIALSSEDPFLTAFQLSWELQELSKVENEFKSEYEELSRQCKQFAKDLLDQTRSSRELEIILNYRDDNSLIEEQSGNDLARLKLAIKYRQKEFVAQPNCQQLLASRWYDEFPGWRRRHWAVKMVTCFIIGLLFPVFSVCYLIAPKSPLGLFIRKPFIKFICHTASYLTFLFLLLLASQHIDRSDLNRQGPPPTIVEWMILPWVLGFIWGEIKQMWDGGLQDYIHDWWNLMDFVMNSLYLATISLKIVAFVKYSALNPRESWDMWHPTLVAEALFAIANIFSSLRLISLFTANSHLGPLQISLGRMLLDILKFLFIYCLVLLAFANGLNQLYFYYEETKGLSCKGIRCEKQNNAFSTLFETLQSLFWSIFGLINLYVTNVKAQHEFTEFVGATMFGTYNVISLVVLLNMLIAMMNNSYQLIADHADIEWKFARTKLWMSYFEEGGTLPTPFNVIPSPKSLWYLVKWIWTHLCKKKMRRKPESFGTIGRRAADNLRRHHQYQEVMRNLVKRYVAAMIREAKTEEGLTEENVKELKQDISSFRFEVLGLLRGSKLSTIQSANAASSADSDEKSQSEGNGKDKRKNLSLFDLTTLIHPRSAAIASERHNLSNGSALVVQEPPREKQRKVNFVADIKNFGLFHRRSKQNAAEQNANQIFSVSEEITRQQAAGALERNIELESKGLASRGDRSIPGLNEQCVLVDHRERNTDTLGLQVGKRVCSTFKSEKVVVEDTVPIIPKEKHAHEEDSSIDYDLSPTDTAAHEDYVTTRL
For test [6] the target is unchanged. The test is described as follows: inhibitors of mouse TRPC4 channel, confirmation, cell-based, second round, Fluo4, HEK293 TRPC4beta/mu-opioid, 1 µM (AID 2637;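 active = calcium signal ratio cut to more than 3 SD under the fully stimulated control mean yet still positive, in both repeats and the primary screen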). The conditions noted are these: Fluo4 calcium flux, DAMGO, at 1 µM; stronger effect = higher value.
For test [7] the target is unchanged. Description: mouse TRPC4 channel activators, dose response, cell-based, HEK293 TRPC4/mu-opioid, Fluo-4 calcium (AID 434937;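 active = primary screen activator hit with a dose response curve and TRPC4 channel activation at any tested dose; inactive = no activation, no dose response, or not a primary hit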).
Test [8] shares this target. The test is described as follows: TRPC4 positive allosteric modulators, dose response, cell-based, HEK293 TRPC4/mu-opioid, Fluo-4 calcium, EC20 DAMGO (AID 434941;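 active = earlier screen potentiator hit that boosts the TRPC4 ion channel at some dose, with a dose response; inactive = no potentiation, no dose response, or not a prior hit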;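 note: calcium entry triggered by an EC20 dose of DAMGO at the co-expressed mu-opioid receptor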).
Test [9] shares this target. The test is described as follows: mouse TRPC4 channel inhibitors, dose response, cell-based, HEK293 TRPC4/mu-opioid, Fluo-4 calcium (AID 434942;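 active = primary screen inhibitor hit that blocks the TRPC4 channel at some tested dose, yielding a dose curve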).
In test [10] the target is Short transient receptor potential channel 6 (Mus musculus) (UniProt Q61143). Description: inhibition of mouse TRPC6 channel, confirmation, selectivity assay for TRPC4 inhibitor project, cell-based, HEK293, membrane potential dye, duplicate (AID 434948;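 active = active in primary screen and both duplicates, each dropping signal beyond three positive-control SD with fluorescence still positive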). The following applies: HEK293 TRPC6, membrane potential dye fluorescence, at 10 µM, stimulated with maximal-effect acetylcholine; stronger effect = higher value.
Short transient receptor potential channel 6 (Mus musculus), sequence (Q61143 whole entry, looked up): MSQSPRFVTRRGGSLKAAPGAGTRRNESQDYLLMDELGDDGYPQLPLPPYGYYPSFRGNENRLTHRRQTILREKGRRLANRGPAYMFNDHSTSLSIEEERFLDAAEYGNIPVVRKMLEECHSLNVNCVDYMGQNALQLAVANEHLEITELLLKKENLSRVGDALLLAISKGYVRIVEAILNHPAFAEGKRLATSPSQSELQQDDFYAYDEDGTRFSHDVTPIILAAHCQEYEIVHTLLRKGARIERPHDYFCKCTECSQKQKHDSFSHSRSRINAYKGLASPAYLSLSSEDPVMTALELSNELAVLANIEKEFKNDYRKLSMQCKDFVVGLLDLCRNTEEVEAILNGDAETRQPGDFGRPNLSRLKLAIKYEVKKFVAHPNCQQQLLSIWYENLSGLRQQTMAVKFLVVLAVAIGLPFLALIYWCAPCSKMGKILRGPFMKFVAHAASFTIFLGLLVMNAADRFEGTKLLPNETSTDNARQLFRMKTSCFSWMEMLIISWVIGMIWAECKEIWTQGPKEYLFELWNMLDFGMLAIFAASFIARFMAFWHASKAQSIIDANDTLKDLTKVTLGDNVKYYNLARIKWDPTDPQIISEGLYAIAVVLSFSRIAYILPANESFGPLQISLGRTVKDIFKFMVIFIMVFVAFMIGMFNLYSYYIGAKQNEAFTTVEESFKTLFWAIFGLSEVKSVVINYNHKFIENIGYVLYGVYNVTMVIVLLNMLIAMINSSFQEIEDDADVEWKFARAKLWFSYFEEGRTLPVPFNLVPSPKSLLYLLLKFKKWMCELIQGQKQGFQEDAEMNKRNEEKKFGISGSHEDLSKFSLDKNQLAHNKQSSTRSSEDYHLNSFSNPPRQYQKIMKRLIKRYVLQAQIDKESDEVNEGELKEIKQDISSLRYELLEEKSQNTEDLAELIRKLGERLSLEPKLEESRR

The target is the same in test [11]. The test is described as follows: activation of mouse TRPC6 channel, confirmation, selectivity assay for TRPC4 activator project, cell-based, HEK293, membrane potential dye, duplicate (AID 434950;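 active = membrane potential signal rise above negative control mean plus 3 SD in both duplicates, also active in the earlier TRPC4 screen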). The conditions noted are these: HEK293 TRPC6, membrane potential fluorescence, at 10 µM; stronger effect = higher value.
For test [12] the target is unchanged. Description: TRPC6 potentiation by TRPC4 potentiator hits, confirmation, selectivity assay for TRPC4 potentiator project, HEK293 cells, membrane potential dye, duplicate (AID 434952;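 active = compound raising the membrane signal above positive-control mean plus 3 SD in both repeats, and a primary screen hit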). The following applies: HEK293 TRPC6, membrane potential dye fluorescence, at 10 µM, maximal acetylcholine added after compound; stronger effect = higher value.
Test [13] deals with Short transient receptor potential channel 4 (Mus musculus) (UniProt Q9QUQ5). The test is described as follows: calcium flux activators in TRPC4/5HT1a cells, counter-screen for TRPC4 activator project, cell-based, second counter screen, HEK293 TRPC4/5HT1a, Fluo-4 (AID 434977;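 active = calcium signal rise above buffer-control mean plus 5 SD in both duplicates, and also a hit in the primary screen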). The following applies: Fluo-4 calcium flux, at 10 µM; stronger effect = higher value.
A short description of test [14]: calcium flux inhibitors in TRPC4/5HT1a cells, confirmation, counter-screen for TRPC4 inhibitor project, cell-based, second counter screen, HEK293 TRPC4/5HT1a, Fluo-4 (AID 434978;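 active = primary screen active whose calcium signal fell more than 3 SD beyond the full-serotonin control mean in both duplicate plates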;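 note: serotonin given first at submaximal then at maximal dose after compound preincubation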). The following applies: Fluo-4 calcium flux, at 10 µM, serotonin added to trigger calcium flux; stronger effect = higher value.
Test [15] has as its system TRPC4 (mouse), co-expressed with 5HT1a in HEK293. The test is described as follows: calcium flux potentiators in TRPC4/5HT1a cells, confirmation, counter-screen for TRPC4 potentiator project, cell-based, second counter screen, HEK293 TRPC4/5HT1a, Fluo-4 (AID 434979;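 active = signal rise over 3 SD above mean of control wells given weak agonist, in both repeats and first screen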). The conditions noted are these: Fluo-4 calcium flux, at 10 µM, serotonin added at its EC20 dose; stronger effect = higher value.

Test [16] is described as follows: calcium flux activation in mu-opioid HEK293 cells, confirmation, counter-screen for TRPC4 activator project, cell-based, HEK293 mu-opioid receptor line (AID 449723;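 active = hit in primary screen, with calcium signal over 5 SD above buffer well mean in both duplicates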;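 note: counter screen cells carry the mu-opioid receptor alone and lack TRPC4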). The following applies: Fluo-4 calcium fluorescence, at 10 µM; stronger effect = higher value.
Test [17] is described as follows: calcium flux enhancement in mu-opioid HEK293 cells, confirmation, counter-screen for TRPC4 allosteric potentiator project, cell-based, HEK293 mu-opioid receptor line (AID 449724;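 active = calcium signal rise more than 3 SD above the low-dose agonist control mean, in both duplicate plates and the primary screen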;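 note: HEK293 cells carrying mu-opioid receptor only with no TRPC4 channel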). The conditions noted are these: Fluo-4 calcium flux, at 10 µM, compound added before EC20 DAMGO stimulus; stronger effect = higher value.

The source of these data is PubChem BioAssay.

Structures are written as SMILES. For part of these data: Potency and affinity values are given separately. Active and inactive are the calls of the source.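 Rule for the calls, unless noted: active = primary screen hit whose fluorescence ratio, in both repeats, exceeds the weak agonist control mean by 3 SD; inactive = the rest.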

Consider `O=C(COC(=O)c1ccccc1C(=O)N1CCN(c2ccccc2)CC1)Nc1ccc(F)cc1`, for which the result in test [1], in test [2], in test [3], in [5], in [6] and in test [7] was inactive. For the same molecule, the outcome in test [8], in test [9], in [10], in test [11], in test [12] and in test [13] was inactive. Moreover, the result in test [14], in test [16] and in test [17] was inactive. Also, the potentiation in test [4] was 16% (active); in test [15], 50.1% (active).
As for `Cc1cc(OCC(=O)NNC(=S)NC(=O)c2cccs2)ccc1Cl`, the result in test [1], in test [2], in [3], in test [4], in test [5] and in test [6] was inactive. The outcome in test [7], in test [8], in test [9], in test [10], in test [11] and in [12] was inactive. In addition, the result in test [13], in [14], in [15], in test [16] and in test [17] was inactive.
`COc1ccc(C2C(O)C(c3c[nH]c4ccccc34)=NN2C(=O)CCl)cc1` (stereo not given): the outcome in test [1], in test [2], in test [3], in [5], in test [6] and in test [7] was inactive. In addition, the outcome in test [8], in test [9], in test [10], in [11], in test [12] and in [13] was inactive. In addition, the outcome in test [14], in test [16] and in test [17] was inactive. Further, the potentiation was 36% (active) in [4] and 28.9% (active) in [15].
Regarding `Cc1ccc(Nc2ccc(S(=O)(=O)N3CCOCC3)cc2[N+](=O)[O-])cc1C`, the outcome in [1], in [2], in test [3], in test [4], in [5] and in test [6] was inactive. The outcome in test [7], in [8], in test [9], in test [10], in test [11] and in test [12] was inactive. The result in test [13], in [14], in [15], in test [16] and in test [17] was inactive.
As for `O=[N+]([O-])c1ccc(S(=O)(=O)NCCCc2ccccc2)cc1`, the outcome in [1], in test [2], in test [3], in [4], in test [5] and in [6] was inactive. Besides, the result in [7], in [8], in [9], in test [10], in [11] and in [12] was inactive. The outcome in test [13], in [14], in test [15], in test [16] and in test [17] was inactive.
Regarding `CCN1CCN(CCC(=O)Nc2ccccc2OC)CC1`, the result in test [1], in [2], in [3], in test [5], in [6] and in test [7] was inactive. Besides, the result in [8], in test [9], in test [10], in [11], in test [12] and in test [13] was inactive. Also, the result in [14], in test [16] and in [17] was inactive. Further, the potentiation in test [4] is 11% (active); in [15], 17.3% (active).
For `N#Cc1ccc(-c2ccccc2)nc1SCCN1CCOCC1`, the outcome in test [1], in test [2], in test [3], in [4], in [5] and in test [6] was inactive. The outcome in test [7], in [8], in test [9], in test [10], in test [11] and in test [12] was inactive. For the same molecule, the outcome in test [13], in [14], in test [16] and in test [17] was inactive. Also, the potentiation in [15] was 17.3% (active).
Turning to `Cc1c(N2C(=O)/C(=C/c3ccccc3)SC2=S)c(=O)n(-c2ccccc2)n1C`, the outcome in [1], in [2], in test [3], in [4], in [5] and in test [6] was inactive. Further, the outcome in [7], in test [8], in [9], in test [10], in [11] and in test [12] was inactive. In addition, the result in test [13], in [14], in test [15], in test [16] and in [17] was inactive.
For `O=Cc1c(N2CCCCC2)nc2ccccn2c1=O`, the result in test [1], in test [2], in [3], in test [4], in test [5] and in [6] was inactive. Further, the outcome in test [7], in test [8], in [9], in test [10], in test [11] and in test [12] was inactive. The result in [13], in [14], in [15], in test [16] and in test [17] was inactive.
With `Cc1ccc(Cn2c(=N)c(C(=O)NCCN3CCOCC3)cc3c(=O)n4ccccc4nc32)cc1`, the outcome in [1], in [2], in test [3], in test [5], in test [6] and in test [7] was inactive. For the same molecule, the outcome in [8], in test [9], in test [10], in test [11], in [12] and in test [13] was inactive. Also, the result in test [14], in test [15], in [16] and in test [17] was inactive. Besides, the potentiation in test [4] is 31% (active).
As to `OC(c1ccccc1)(c1ccccc1)C1CCN(C(=S)NC2CCCC2)CC1`, the outcome in test [1], in test [2], in test [3], in test [4], in [5] and in test [6] was inactive. For the same molecule, the outcome in [7], in test [8], in [9], in test [10], in test [11] and in [12] was inactive. Besides, the result in [13], in test [14], in [15], in [16] and in test [17] was inactive.
Take `CC(=O)c1ccc(N2CCN(C(=O)CCS(=O)(=O)c3ccc4c(c3)NC(=O)CS4)CC2)cc1`: the outcome in [1], in test [2], in test [3], in test [4], in test [5] and in test [6] was inactive. The result in [7], in test [8], in test [9], in [10], in test [11] and in test [12] was inactive. Further, the outcome in test [13], in test [14], in [16] and in test [17] was inactive. Further, the potentiation in test [15] was 20.9% (active).
With `Oc1ccc(-c2[nH]ncc2-c2ccc(Br)cc2)c(O)c1`, the result in test [1], in [2], in test [3], in test [4], in [5] and in test [6] was inactive. The outcome in test [7], in [8], in test [9], in [10], in test [11] and in test [12] was inactive. Moreover, the result in [13], in test [14], in test [15], in test [16] and in test [17] was inactive.
For the molecule `COC(=O)c1ccc(COc2ccc(/C=N/Nc3nc(C)cc(=O)[nH]3)cc2)cc1`, the result in test [1], in test [2], in test [3], in test [4], in test [5] and in test [6] was inactive. For the same molecule, the result in [7], in test [8], in [9], in test [10], in test [11] and in test [12] was inactive. Further, the result in test [13], in [14], in test [15], in test [16] and in test [17] was inactive.
For the molecule `Cc1cc(N2CCN(C)CC2)n2cc(-c3ccc(F)cc3)nc2n1`, the result in test [1], in [2], in test [4], in [5], in test [6] and in test [7] was inactive. The outcome in test [8], in [9], in [10], in test [11], in [12] and in test [13] was inactive. Also, the result in [14], in [16] and in test [17] was inactive. Besides, the potentiation in test [3] is 11% (active); in test [15], 26.1% (active).
